# TDP1 cell noCPT = qHTS for Inhibitors of human tyrosyl-DNA phosphodiesterase 1 (TDP1): qHTS in cells in absence of CPT. DT40 Tdp1-/- hTDP1 cells, no CPT, ATP luminescence, 48 h. Potency, µM (highest dose often 46.2 µM), for inactives: top-dose activity change, negative = growth inhibition, actives largely listed as inhibitors. 15% of 420,000 active; also: nearly all actives have a fitted effect of over 55% in size
#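 Luminescent ATP content (CellTiter-Glo) served as the growth readout. Knockout chicken DT40 cells expressing human TDP1 were exposed to compounds without camptothecin for a minimum 48 hr at 37 °C.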
# HT1080 IDH1KD tx = qHTS for induction of synthetic lethality in tumor cells producing 2HG: qHTS for the HT-1080-IDH1KD cell line; HT-1080 IDH1 knockdown viability, ATP luminescence, 48 h; Potency, µM (doses to about 46.1 µM), without a hit: top-dose activity, negative = toxicity, most hits filed as cytotoxic; 2% of 360,000 active;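 also: 0% = DMSO wells and -100% = cell-free medium wells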
#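 HT-1080-IDH1KD cells (IDH1 knocked down), 750/well in RPMI with 5% FBS, treated with compound 48 h at 37 degrees C. Viability by CellTiter-Glo luminescence, normalised to DMSO and no-cell wells; concentration-response curves classed.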
# KB-V1 cytotox = qHTS assay for MDR1-selective chemotherapeutics: Primary screen using the drug-selected MDR subline cells KB-V1; Potency, µM (series often up to 46.1 µM), hits mostly cytotoxic; KB-V1 MDR cells viability, CellTiter-Glo, 72 h; 3.4% of 400,000 active; also: nearly all actives have a fitted effect of over 60% in size
#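 KB-V1 cells (P-gp-expressing MDR subline of KB-3-1) in phenol-red-free DMEM with 10% FBS were exposed to library compounds over a concentration series for 72 h at 37 degrees C. Viability read by CellTiter-Glo luminescence; concentration-effect curves fitted after normalization.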
# DT40 TDP1 CPT = qHTS for Inhibitors of human tyrosyl-DNA phosphodiesterase 1 (TDP1): qHTS in cells in presence of CPT; chicken DT40 Tdp1-/-;hTDP1 cells + 20 nM CPT, ATP luminescence, 48 h; Potency, µM (titrated, usually from 46.2 µM), without a hit: at the highest dose activity change, negative = growth inhibition, hits mostly inhibitors; 12% of 420,000 active; also: nearly all actives have a fitted effect of over 55% in size
#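 Cell growth measured by CellTiter-Glo luminescence after a minimum 48 h, 37 C compound exposure with 20 nM CPT in Tdp1-knockout DT40 cells stably expressing hTDP1, seeded 400/well; qHTS titration format.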
# KB-3-1 tox = qHTS assay for MDR1-selective chemotherapeutics: Primary screen using the parental adenocarcinoma cell KB-3-1; KB-3-1 viability, CellTiter-Glo ATP luminescence, 72 h; Potency, µM (top dose mostly 46.1 µM), most hits filed as cytotoxic; 1.4% of 400,000 active; AID 1347075, 2019; also: nearly all actives have a fitted effect of over 60% in size
#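 Here the drug-naive KB-3-1 line serves as comparator for MDR sub-line selectivity; cells received compound titrations, 72 h at 37 °C, then CellTiter-Glo readout.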
# HT1080NT lethal = qHTS for induction of synthetic lethality in tumor cells producing 2HG: qHTS for the HT-1080-NT fibrosarcoma cell line. 1.6% of 360,000 active. HT-1080-NT fibrosarcoma viability, CellTiter-Glo ATP luminescence, 48 h. AID 686970, 2013. Potency, µM (doses to about 46.1 µM), inactives show at the highest dose activity, negative = less viability, actives largely listed as cytotoxic;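 also: NT is the 2HG producing partner of a matched IDH1 knockdown line; 0% = DMSO-treated cells and -100% = media-only wells without cells; nearly all actives have a fitted effect of over 55% in size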
#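 HT-1080-NT; 750 cells/well; 5% FBS RPMI; 48 h compound, 37 degrees C; CellTiter-Glo luminescence; curve fitting and curve-class assignment.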
# * hit, by the source's call; i = inactive; u = inconclusive; x = no result shown. The list is not random: actives were taken first. Their share in the collection is about 19%. Calls follow the shape of the dose curve; as a rule, active = well fitted curve in the direction sought with a large enough effect; inconclusive = small, poorly fitted or top-dose-only effect, or another doubt; inactive = no such curve, though single readings can be large; an effect the other way counts as inactive or inconclusive. Unless noted, % is scaled to controls: 0 for no effect and ±100 for the full control effect; potency is read from the fitted curve at half-maximal effect.
SMILES,TDP1 cell noCPT,HT1080 IDH1KD tx,KB-V1 cytotox,DT40 TDP1 CPT,KB-3-1 tox,HT1080NT lethal
COc1ccc(CNC(=O)Cn2nc(C)c3nn(-c4ccc(Cl)cc4)c(C)c3c2=O)cc1,-22%,x,x,4%,x,x
O=C(Nc1ccc2nc(-c3ccc(Br)o3)[nH]c2c1)c1ccco1,9.2µM*,-13%,u,u,i,-6%
Cc1ccc(-c2nc(=S)c3c(n2Cc2ccco2)CC(C)(C)OC3)cc1,23µM*,14%,i,16µM*,i,0%
CCOc1ccccc1CNc1nc2ccccc2n1C,u,-2%,i,-31%,i,-1%
CCCCCc1c(C)nc(Nc2ccccc2)[nH]c1=O,18µM*,-21%,i,21µM*,u,-26%
CCCOc1ccc(Cc2c(Cl)nc(SC)nc2N(C)C)cc1,15µM*,-17%,i,u,u,-19%
Cn1c(=O)c2cc(NC(=O)Cc3ccccc3F)ccc2n1Cc1ccc(Cl)cc1,u,-12%,i,u,i,-10%
Cc1ccc(S(=O)(=O)CCC(=O)Nc2cccc(S(=O)(=O)N3CCCCCC3)c2)cc1,u,7%,9.2µM*,u,u,3%
Cc1cccc(-n2ccnc2SCC(=O)c2c(N)n(C3CC3)c(=O)[nH]c2=O)c1C,-20%,-7%,i,u,i,-3%
COc1cc(C(=O)N/N=C(\c2ccccc2)c2ccccn2)cc(OC)c1OC,2.6µM*,u,i,2.6µM*,u,u
Cc1cc(C)nc(Sc2ccc([N+](=O)[O-])cc2[N+](=O)[O-])n1,1µM*,u,u,1.3µM*,i,u
O=C(N/N=C/c1cc(Br)ccc1OC(=O)c1ccc(Br)cc1)c1ccncc1,6.5µM*,u,i,4.6µM*,u,21µM*
CSCCC(NS(=O)(=O)c1ccc(Cl)cc1)C(=O)OCC(=O)NC12CC3CC(CC(C3)C1)C2 (centres undefined),u,0%,i,13µM*,i,-14%
O=C(Cn1cc(S(=O)(=O)Cc2cccc(Cl)c2)c2ccccc21)NCc1ccccc1Cl,u,x,i,u,i,x
CC(C)[C@H](NC(=O)c1ccccc1)C(=O)OCC(=O)c1ccc2c(c1)NC(=O)CO2,5.8µM*,-16%,i,4.6µM*,u,11%
CC(=O)c1ccc(NC(=S)NCCc2ccc(S(N)(=O)=O)cc2)cc1,u,-8%,i,-26%,i,-8%
CC(Sc1ncc(S(=O)(=O)c2ccc(C(C)C)cc2)c(N)n1)C(=O)Nc1ccccc1 (centres undefined),26µM*,x,i,16µM*,u,x
COc1ccc(C2CC(=O)N(CC(=O)Nc3ccc(C)c(Cl)c3)c3ccccc3S2)cc1OC (centres undefined),x,x,18µM*,x,u,x
O=C(CCSc1ccccc1)Nc1nnc(-c2cccs2)o1,-10%,1%,i,3%,i,-2%
Cc1cc(CNC(=O)c2cccnc2Cl)c2ccccc2n1,u,u,u,u,i,-12%
Cc1cc2c(cc1S(=O)(=O)Nc1cccc(C(F)(F)F)c1)OCCN2C,u,x,x,-24%,x,x
Cc1cc2c(cc1NS(=O)(=O)c1ccc(Br)cc1)n(C)c(=O)c(=O)n2C,u,x,i,u,i,x
Cc1ccccc1NC(=O)CN1CCC(C(=O)c2ccc3c(c2)OCCO3)CC1,18µM*,-3%,u,u,i,-7%
Cn1c(=O)c(=O)n(C)c2cc(S(=O)(=O)N3CCCC3C(=O)NCc3cccs3)ccc21 (centres undefined),2%,18%,u,-16%,i,28%
O=[N+]([O-])c1ccc(NNC(=S)Nc2ccccc2)cc1,2.8µM*,u,u,4.5µM*,u,20µM*
SMILES,TDP1 cell noCPT,HT1080 IDH1KD tx,KB-V1 cytotox,DT40 TDP1 CPT,KB-3-1 tox,HT1080NT lethal
Cc1ccc2c(c1)c1c(c(=O)n(-c3cccc(Cl)c3)c(=O)n1CC(=O)NCC1CCCO1)n2C (centres undefined),-21%,x,i,-22%,i,x
CS(=O)(=O)N1CCC(C(=O)Nc2cc(C(F)(F)F)ccc2Cl)CC1,1%,13%,i,-3%,i,10%
CCOC(=O)C1CCCN(C(=O)c2cccc(NC(=O)c3nsc4ccccc34)c2)C1 (centres undefined),21µM*,x,i,21µM*,i,x
CCOc1ccc(NC(=O)NC(C)c2c(-n3cccc3)sc3c2CCN(CC)C3)cc1 (centres undefined),18µM*,x,x,21µM*,x,x
Cc1cc(NC(=O)N2CCC(CN3CCOCC3)CC2)ccc1Br,-6%,x,x,u,x,x
CCOC(=O)CNC(=O)Cn1cnc2c(cnn2-c2ccc(C)cc2)c1=O,-3%,13%,i,0%,i,0%
O=C(Cc1ccc(Cl)cc1)Nc1nnc2n1CCS2,-13%,x,i,-18%,i,x
Cc1ccc(-n2cnc(N)c2C(=O)c2cccc([N+](=O)[O-])c2)cc1,29µM*,-14%,u,u,i,-18%
COc1ccc(CC(=O)N/N=C/c2cccnc2)cc1OC,19%,12%,i,-1%,i,0%
O=C(O)CC/C=C\C[C@@H]1CO[C@H](c2ccccc2Cl)O[C@@H]1c1ccccc1O,-3%,x,x,6%,x,x
CCCCc1c(C)c2ccc(OC)c(/C(C)=N\O)c2oc1=O,18µM*,7%,5.8µM*,u,u,8%
CCCCNc1c2c3c(cccc3n(C)c1=O)C(=O)c1ccccc1-2,18µM*,u,u,u,u,u
COc1ccc(NC(=O)CCCn2c(=O)c3sccc3n(Cc3ccc(C)cc3C)c2=O)cc1,16µM*,3%,8.2µM*,21µM*,i,3%
CC(OC(=O)c1ccc(F)cc1)C(=O)Nc1nc(-c2cccc([N+](=O)[O-])c2)cs1 (centres undefined),u,15%,21µM*,u,i,9%
O=C(NCC1COc2ccccc2O1)c1ccc(F)c(S(=O)(=O)N2CCOCC2)c1 (centres undefined),u,-4%,u,18µM*,i,-8%
CCCS(=O)(=O)NC(=O)C1(C)CCCN(C(=O)/C=C/c2ccccc2)C1 (centres undefined),2%,30%,i,6%,i,u

# High-throughput results from PubChem.
